# Assay results taken from PubChem BioAssay (NCI).
# The panel holds about 83,000 compounds, 20% with a hit somewhere; the sample as a whole holds those more often.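 The endpoint reported here, percent growth, reads 100 for growth as untreated, 0 for no net growth and -100 for all cells dead.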 Unmarked numbers belong to inactive results. Active and inactive are the calls of the source. The calls were made as follows: active = growth percent below 10; inactive = the rest.
# Tested on: HCC-2998 colon
# Assay: NCI-60 one-dose screen, 48 h (100 = growth as untreated, 0 = no growth, -100 = all killed)
# Conditions: 10 µM unless noted
row,Structure (SMILES),growth
1,C=CCN(/C=C/CN(CC=C)CC=C)CC=C,110%
2,O=C(O)C1CCN(S(=O)(=O)c2ccc(-c3ccccc3)cc2)CC1,93.6%
3,Cc1ccc(NC(=O)c2sc3nc4c(cc3c2N)C(=O)CCC4)cc1,80.2%
4,COC(=O)[C@H](CCCCNC(=O)OCc1ccccc1)NC(=O)[C@@H](NC(=O)Nc1cc(C(F)(F)F)cc(C(F)(F)F)c1)C(C)C,-43.4% [100 µM] (active)
5,CCCCN1c2nc3ccccc3cc2Sc2cc3ccccc3nc21,86.5%
6,O=c1oc2c(cc1-c1ccc([N+](=O)[O-])cc1)C(O)Oc1ccccc1-2 (stereo not given),94.3%

# Tested on: KM12 colon
# Assay: as above
# Conditions: 10 µM unless noted
row,Structure (SMILES),growth
1,CC(C)C[C@H](NC(=O)/C=C/Cn1ccc2ccccc2c1=O)B(O)O,37.8%
2,C[C@]12CCC(=O)C=C1CC[C@H]1[C@@H]3C[C@@H](O)[C@](O)(C(=O)CO)[C@@]3(C)C[C@H](O)[C@@]12F,102%
3,CNNc1ncnc2c1cnn2-c1ccc(S(N)(=O)=O)cc1,91.9%
4,O=C(C(=O)c1cc(Br)ccc1O)c1cc(Br)ccc1O,48.6%
5,COc1ccc(/C=C2\CCc3ccccc3C2=O)cc1,44.6%
6,CC(C)N(Cc1ccccc1)c1c(S)ssc1=S,11.5%
7,O=C1C=CC(=O)N1c1ccccn1,107%
8,COc1cccc(/C=N\NC(=O)c2ccncc2)c1O,62.6%
9,CN[C@@H]1C(OC2[C@H](O[C@H]3[C@H](O)[C@@H](O)[C@H](N=C(N)N)[C@@H](O)[C@@H]3N=C(N)N)OC(C)[C@]2(O)CO)OC(CO)C(O)C1O (stereo not given in full),110%
10,CC(C)Sc1nc(-c2ccc(Br)cc2)c(C#N)c(N2CCCCC2)n1,95.9%
11,O=CN1N=C(c2ccc(Nc3ccnc4cc(Cl)ccc34)cc2)CC1c1ccc(Cl)cc1 (stereo not given),9.13% (active)
12,O=C(O)c1ccc2cccnc2c1O,15.1%
13,O=C(Nc1ccc2c(c1)C(=O)c1ccccc1-2)c1ccccc1,87.3%
14,Nc1ccccc1C#Cc1ccccc1C#Cc1ccc(OCCCCCCOc2ccc(C#Cc3ccccc3C#Cc3ccccc3N)cc2)cc1,113%
15,O=C(CC(C(=O)c1ccccc1)N1CCN(Cc2ccccc2)CC1)c1ccccc1 (stereo not given),101%
16,Cc1ccc(S(=O)(=O)N2CCN(C(=O)CSc3nc4ccc(C)cc4[nH]3)CC2)cc1,105%
17,CCCCc1ccc(C(N)=O)nc1,100%

row,Structure (SMILES),growth
1,CC(=O)O[C@H]1CC[C@@]2(C)C(=CC[C@@H]3[C@@H]2CC[C@]2(C)C(c4cccnc4)=CC[C@@H]32)C1,53.7%
2,COc1cnc2c(c1)C(=O)c1c-2n(CCCN2CCOCC2)c(=O)c2cc(F)ccc12,-14.4% (active)
3,O=Cc1ccccc1C(=O)O,97.9%
4,O=C(NCCNC(=O)Oc1cccc2ccccc12)Oc1cccc2ccccc12,104%
5,COc1ccc2cc(C3=CC(=O)CCC3)ccc2c1,109%
6,COc1ccc(NS(=O)(=O)N2CCCCC2)cc1,110%
7,[N-]=[N+]=NCc1ncc(-c2ccc(C(F)(F)F)cc2)c(NC2CCCCCC2)n1,46.8% [50 µM]
8,O=C(CNC(=O)c1cccc2ccccc12)Nc1ccccc1Cc1ccccc1,36% [5 µM]
9,COc1ccc2c(c1)[n+](=O)c(/C=C/C(=O)c1cc(OC)c(OC)c(OC)c1)c(C)n2[O-],80.9%
10,O=C1NCCc2c1noc2-c1ccccc1,103%
11,Cc1sc2nc(N3CCCCC3)[nH]c(=O)c2c1C,102%
12,CS(=O)(=O)N1CCN(Cc2cc3nc(-c4cccc5[nH]ncc45)nc(N4CCOCC4)c3s2)CC1 (tested in a mixture with another compound),24.8%
13,C=CCN(/C=C/CN(CC=C)CC=C)CC=C,105%
14,O=C(O)C1CCN(S(=O)(=O)c2ccc(-c3ccccc3)cc2)CC1,111%
15,Cc1ccc(NC(=O)c2sc3nc4c(cc3c2N)C(=O)CCC4)cc1,56.7%
16,Oc1c(Cl)cc(Oc2cc(Cl)c(O)c(CN3CCOCC3)c2)cc1CN1CCOCC1,102%
17,COC(=O)[C@H](CCCCNC(=O)OCc1ccccc1)NC(=O)[C@@H](NC(=O)Nc1cc(C(F)(F)F)cc(C(F)(F)F)c1)C(C)C,7.99% [100 µM] (active)
